Compounds with a hit are over-represented: about 11% of the library has one in this group of screens.
Tau FP inhib – tau fibrillization inhibition (FP). P10636. K18 P301L tau heparin fibrillization, Alexa594 FP, 6 h. Potency, µM (top dose mostly 57.7 µM), for the others: top-dose activity, negative = inhibition, most hits filed as inhibitors. actives 0.39% (n = 280,000); further: potency means the concentration at half of the fitted maximal effect; nearly all actives have a fitted effect of over 55% in size
Target sequence (P10636 561-689 P618L limits assumed): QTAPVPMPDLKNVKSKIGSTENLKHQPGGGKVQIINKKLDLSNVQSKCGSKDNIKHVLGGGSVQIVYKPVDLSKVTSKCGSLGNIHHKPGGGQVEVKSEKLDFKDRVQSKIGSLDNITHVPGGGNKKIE
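Read-out: fluorescence polarization of Alexa 594-labeled tau (0.24 uM), 555 nm excitation, 632 nm emission. Mixtures held 15 uM unlabeled K18 P301L, compound and 20 uM heparin, pH 7 acetate buffer, incubated 6 hr at 37 C.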
Tau fluor cs – counter-screen for tau fibril formation inhibitors; tau K18 P301L Alexa594 fluorescence, heparin fibrillization; Potency, µM (titrated, usually from 57.7 µM), for the others: at the highest dose activity change, negative = decrease; actives 0.93% (n = 280,000); further: potency means the concentration at half of the fitted maximal effect; nearly all actives have a fitted effect of over 55% in size
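Human K18 P301L tau (15 uM unlabeled plus 0.24 uM Alexa 594-labeled, final) in 100 mM sodium acetate pH 7 was mixed with compound and 20 uM heparin and incubated 6 hr at 37 C.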
Coupling enz – coupling enzyme interference in Giardia aldolase counter-screen; activity change, negative = inhibition, % at 58.2 µM, hits read low; actives 0.67% (n = 290,000); coupling enzyme system counterscreen, AmpLite Red fluorescence; in the data active means activity change below about -30%
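Coupling enzymes only (glyceraldehyde-3-phosphate) + compound, at 57.5 uM final, 10 min RT; add substrate/coupling/AmpLite Red mix, 20 min RT; fluorescence ex 525/em 598 nm. Actives flag coupling-system interference.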
Tau ThT inhib – inhibitors of human tau fibril formation, thioflavin T binding; actives 2.1% (n = 270,000); Potency, µM (series often up to 57.4 µM), for inactives: at the top dose activity, negative = inhibition, actives largely listed as inhibitors; recombinant tau K18 P301L (four-repeat tau fragment), heparin-induced fibrillization, ThT fluorescence; P10636; AID 1460; further: potency means the concentration at half of the fitted maximal effect; nearly all actives have a fitted effect of over 55% in size
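Heparin-induced (20 uM) aggregation of recombinant human K18 P301L tau, 15 uM unlabeled with 0.24 uM labeled, pH 7 acetate buffer, 6 hr at 37 C with compound. Fibrils quantified by 30 uM ThT fluorescence after 1 hr ambient incubation.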
G9a block – inhibitors of human histone lysine methyltransferase G9a; G9a H3K9 monomethylation, AlphaScreen, 2 h; Potency, µM (top dose mostly 102 µM), inactives show at the highest dose activity, negative = inhibition, actives largely listed as inhibitors; actives 8.8% (n = 350,000); AID 504332; further: potency means the concentration at half of the fitted maximal effect; nearly all actives have a fitted effect of over 75% in size
Target sequence (Q96KQ7 913-1193 limits assumed): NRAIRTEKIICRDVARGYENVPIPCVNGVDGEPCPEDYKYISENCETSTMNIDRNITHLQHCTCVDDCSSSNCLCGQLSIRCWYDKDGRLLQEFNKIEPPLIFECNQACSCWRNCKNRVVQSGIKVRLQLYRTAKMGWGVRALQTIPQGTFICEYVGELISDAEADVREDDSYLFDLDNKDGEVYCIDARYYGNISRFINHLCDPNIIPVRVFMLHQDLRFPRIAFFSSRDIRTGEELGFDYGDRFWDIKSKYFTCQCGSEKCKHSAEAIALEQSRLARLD
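Readings reflect AlphaScreen signal from monomethyl-H3K9 antibody detection. HMT at 20 nM; substrate b-H3K9 500 nM; cofactor SAM 20 uM; 2 h RT reaction; compounds tested as titrations in qHTS with 15 min preincubation.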
Sfp inh – blocks B. subtilis Sfp PPTase activity; Q9F4F7; Biochemical Sfp PPTase activity, qHTS; Potency, µM, without a hit: largest response in the series, negative = inhibition, actives largely listed as inhibitors; actives 3.5% (n = 310,000);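 further: the enzyme is Sfp with the accession as filed and its product quenches rhodamine fluorescence; potency means the concentration at half of the fitted maximal effect; 0% = enzyme reaction without inhibitor and -100% = no enzyme wells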
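Sfp 15 nM + cpd, 15 min RT; start w/ rhodamine-CoA 5 uM, BHQ-2-YbbR 12.5 uM (final); 50 mM Hepes pH 7.6, 10 mM MgCl2, 0.01% NP-40, 0.01% BSA; read 525/598 nm at 0 and 30 min.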
Starred values were filed as active, the others as inactive; u = inconclusive; x = no result shown; ! = repeats disagree; [ ] = remark or other dose. Unless noted, the call rests on the fitted dose curve; in most records, active means well fitted curve in the direction sought with a large enough effect; inconclusive means small, poorly fitted or top-dose-only effect, or another doubt; inactive means no such curve, though single readings can be large; an effect the other way counts as inactive or inconclusive. Unless noted, on the % scale 0 is the no-effect control and ±100 the full control effect.

SMILES | Tau FP inhib | Tau fluor cs | Coupling enz | Tau ThT inhib | G9a block | Sfp inh
COc1ccc(/C=C2\SC(N)=NC2=O)cc1 | x | x | 4.0 | x | 2.8% | 8.3%
CC(=O)N1CCC2(CCCN(C(=O)Nc3cccc(C#N)c3)C2)CC1 | x | x | -3.6 | x | -1.0%[12.7 µM] | 10.7%
CCOc1ccc(CNC(=O)C2CCN(c3nnc(C)c4c(C)n(-c5ccc(C)cc5)nc34)CC2)cc1 | x | x | -0.9 | x | 22.4µM* | u
CC/C(=N\Nc1ccc([N+](=O)[O-])cc1[N+](=O)[O-])c1ccc(O)cc1 | x | x | 2.1 | x | -35.0%[12.7 µM] | 5.1%
Cc1cc2n(n1)CCCN2C(=O)Nc1ccc(F)c(Cl)c1 | -1.0% | -5.1% | x | 3.8% | 10.5%[59 µM] | x
CCCNC(=O)Nc1ccc(C(F)(F)F)cc1 | -4.0% | -15.2% | 0.8 | -7.2% | 15.2% | 11.3%
CCOc1cccc2cc(C(=O)Oc3ccc(OC)cc3)c(=O)oc12 | x | x | -5.3 | x | 20µM* | u
CCCC[C@@H](C)/C=C(C)/C=C(\C)C(=O)NC1=C[C@@](O)(/C=C/C=C/C=C/C(=O)NC2=C(O)CCC2=O)[C@@H]2O[C@@H]2C1=O | x | x | 1.1 | x | x | u
CCOc1cc(N2CCOCC2)c(OCC)cc1NC(=O)Cc1ccccc1 | 10.3% | -16.0% | -8.8 | -11.1% | x | -6.0%
O=C(NCc1ccc(F)cc1)c1cc(Sc2ccc(F)cc2F)nc2ccccc12 | u | -16.1% | x | 6.3% | 0.0%[59 µM] | x
COc1ccc2[nH]cc(CCNc3cc(-c4ccccc4C(F)(F)F)ncn3)c2c1 | 14.0% | -38.6% | -0.4 | -23.8% | x | 79.4µM*
O=[N+]([O-])c1cc(Br)c(OCc2nnc(-c3ccccc3)o2)c(Br)c1 | 0.9% | -18.5% | 1.4 | u | 28.2µM* | 5.0%
CN(Cc1ccccc1)Cc1c(F)cccc1F | -3.4% | -1.8% | -0.5 | -14.0% | 11.2µM* | -27.2%
CCc1nnc(NC(=O)CN2CCN(c3ccccc3F)CC2)s1 | 7.9% | -2.3% | 4.7 | -6.8% | 50.1µM* | -1.0%
O=C1CC(c2ccco2)Sc2nc3ccccc3n21 (centres undefined) | -7.5% | -18.1% | -0.8 | u | 44.7µM* | u
CCCOc1cccc(C2c3c(oc4cc(C)c(C)cc4c3=O)C(=O)N2CCCN2CCOCC2)c1 (centres undefined) | -19.7% | -26.3% | x | u | -21.0%[59 µM] | x
COC(=O)CSc1nc2cc(OC)ccc2n1C | -2.7% | -7.9% | 6.6 | -8.9% | 70.8µM* | -5.9%
CN(CCCCOc1ccc(F)cc1)Cc1ccccc1 | x | x | 1.2 | x | x | -24.0%
Cc1cc(SCCC(=O)O)nc2c(C)cccc12 | -2.8% | 1.5% | 17.3 | -1.4% | 79.4µM* | 10.9%
COC(=O)CCSCc1cn2cc(Cl)ccc2n1 | 1.6% | 2.3% | 0.7 | -11.0% | 39.8µM* | 13.0%
N#Cc1c(-c2ccccc2)cc(-c2ccco2)c(C#N)c1N | -14.8% | -15.0% | -20.8 | u | u | 35.5µM*
CCNC(=S)N/N=C/c1ccc(C(=O)O)cc1 | 2.1% | -1.5% | 6.3 | 4.4% | u | u
COc1cccc(C2CC(=O)N(c3ccc(F)cc3)C3=C2C(=O)OC3)c1OC (centres undefined) | -3.1% | -5.9% | x | -0.1% | -26.4%[59 µM] | x
CCOC(=O)C1CCN(C2=C(NS(=O)(=O)c3ccc(Br)cc3)C(=O)c3ccccc3C2=O)CC1 | x | x | -33.4* | x | 8.91µM* | 14.8%
CN(C)c1ccc(C(CNC(=O)c2ccccc2)c2c[nH]c3ccccc23)cc1 (centres undefined) | u | 14.1µM*[quencher] | -3.9 | u | 8.91µM* | 30.8%
SMILES | Tau FP inhib | Tau fluor cs | Coupling enz | Tau ThT inhib | G9a block | Sfp inh
COc1cccc(N2CCN(C(=O)c3cccc(NC4=NC5CS(=O)(=O)CC5S4)c3)CC2)c1 (centres undefined) | x | x | 1.4 | x | 8.0% | 11.6%
O=Cc1ccc(-c2ccccc2C(=O)O)o1 | -3.0% | 15.7% | 3.8 | 10.2% | u | 11.0%
O=C(Cc1cccs1)NC1C(=O)N2C(C(=O)[O-])=C(C[n+]3ccccc3)CSC12 (centres undefined) | u | -23.8% | -1.8 | 15.8µM* | -43.0%[2.33 µM] | u
COc1cccc(CNC(=O)COC(=O)CCCNC(=O)c2ccc(Cl)cc2)c1 | x | x | x | x | 17.0%[12.7 µM] | x
CC(=O)N[C@H]1[C@H](Oc2ccc3c(c2)CCC2C3CC[C@]3(C)C(=O)CCC23)O[C@H](CO)[C@@H](O)[C@@H]1O (some centres undefined) | x | x | 3.1 | x | 20.0% | 17.8%
CCOC(=O)c1cc2c(ccn2C)n1CC(=O)N(C)C | 2.0% | -1.5% | -23.3 | -0.4% | x | -8.3%
C=Cc1ccc(Cn2nc(-c3ccc(C)c(S(=O)(=O)N(CC)CC)c3)ccc2=O)cc1 | -3.2% | -28.8% | x | -12.9% | 6.9%[59 µM] | x
Cc1cnc(NC2=NCCC2)s1 | 8.0% | -4.2% | 0.4 | -4.7% | 11.2µM* | -11.1%
O=c1cnnc(Nc2ccc(Nc3ccccc3)cc2)[nH]1 | -2.3% | u | 2.5 | u | 39.8µM* | 14.8%
O=C(NCCc1ccc2c(c1)OCCO2)c1cc(S(=O)(=O)N2CCCC2)ccc1Cl | x | x | x | x | 39.8µM* | x
Cc1cccc(C)c1Nc1nnc(SCC(=O)NC(=O)c2cccn2C)s1 | 11.4% | -10.0% | -1.8 | -12.2% | 20µM* | -0.9%
O=C(N/N=C/c1ccco1)c1cnccn1 | -4.1% | -2.6% | 4.1 | -4.4% | 4.9%[59 µM] | -10.9%
Cc1cc(/C=N/NC(N)=S)c(C)n1-c1cccc(Cl)c1 | 1.0% | -18.0% | 3.0 | -16.2% | 44.7µM* | -2.7%
O=C(O)c1cc2c(cc1NC(=O)c1ccccc1OC(F)F)OCCCO2 | x | x | 18.0 | x | -4.6%[59 µM] | 21.7%
O=C(/C=C/c1ccc2c(c1)OCCCO2)c1ccc2ccccc2c1O | -0.4% | u | -5.5 | 3.16µM* | 11.2µM* | 39.8µM*
CC(=O)Nc1ccc(S(=O)(=O)Nc2nc3ccccc3nc2Sc2nncn2C)cc1 | -8.1% | -10.5% | -7.9 | -2.1% | u | u
Cc1ccc2nc(-c3cc(NC(=O)COc4ccc(C)c(C)c4)ccc3Cl)oc2c1 | u | u | x | -5.0% | 2.4%[59 µM] | x
O=C(O)C1Cc2ccccc2CN1C(=O)CSc1nnc2ccccn12 (centres undefined) | 4.4% | -1.6% | -2.9 | -4.0% | 50.1µM* | -19.1%
CN1CCN(c2cc3c(c4c2[nH]c2ccccc24)C(=O)CC(C)(C)C3)CC1 | u | 14.1µM*[quencher] | -10.2 | u | 56.2µM* | u
CC(C)C(=O)Nc1ccccc1-c1nc2ccccc2[nH]c1=O | x | x | 3.2 | x | u | 11.6%
Cc1ccc(NC(=O)CCC(=O)c2cccs2)nc1 | x | x | x | x | 44.7µM* | x

Screens deposited in PubChem BioAssay by National Center for Advancing Translational Sciences (NCATS).
